gsp ag: activates gsp, the McCune-Albright syndrome mutation | gsp mutant cells, cAMP HTRF, 30 min | Potency, µM (highest dose often 76.9 µM), inactives show at the top dose activation (cAMP increase), usual class: activators | 340,000 tested, 0.13% active; active means well fitted activation curve with a large enough effect; inconclusive means small, poorly fitted or top-dose-only effect, or another doubt; inactive means no such curve, though single readings can be large or run the other way; cell line not stated here;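 further: phosphodiesterase inhibitor Ro 20-1724 added with compounds to block cAMP breakdown; nearly all actives have a fitted effect of over 60% in size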
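Cells in DMEM/10% FBS with G418 were pretreated with compounds in DMSO plus […] (300 uM stock) for 30 min at 37C. cAMP was measured by HTRF (cAMP-d2 plus anti-cAMP antibody-K) after 30 min at room temperature.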
gsp antagonist: antagonists of gsp mutant (McCune-Albright syndrome) | gsp-mutant cells, cAMP HTRF, 30 min | Potency, µM (highest dose often 76.9 µM), for inactives: top-dose activity change, negative = inhibition, hits mostly inhibitors | 340,000 tested, 0.4% active; calls by dose curve; cell line not stated here;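 further: intracellular cAMP measured with PDE inhibitor Ro 20-1724 present during compound exposure; on the % scale 0 is the no-effect control and ±100 the full control effect; nearly all actives have a fitted effect of over 65% in size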
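HTRF cAMP read-out (cAMP-d2 plus anti-cAMP antibody-K in lysis buffer, 30 min RT). Before lysis, cells are exposed to compounds with […] for 30 min at 37C in DPBS containing Ca/Mg, BSA and Tween 20.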
12-LOX inh: inhibitors of human 12S-lipoxygenase ALOX12 | P18054 | 580,000 tested, 1.1% active | purified 12hLO, xylenol orange hydroperoxide absorbance | AID 1671190 | Potency, µM (series often up to 108 µM), for the others: top-dose activity change, negative = inhibition, usual class: inhibitors; further: on the % scale 0 is the no-effect control and ±100 the full control effect
Target sequence (P18054 whole entry, looked up): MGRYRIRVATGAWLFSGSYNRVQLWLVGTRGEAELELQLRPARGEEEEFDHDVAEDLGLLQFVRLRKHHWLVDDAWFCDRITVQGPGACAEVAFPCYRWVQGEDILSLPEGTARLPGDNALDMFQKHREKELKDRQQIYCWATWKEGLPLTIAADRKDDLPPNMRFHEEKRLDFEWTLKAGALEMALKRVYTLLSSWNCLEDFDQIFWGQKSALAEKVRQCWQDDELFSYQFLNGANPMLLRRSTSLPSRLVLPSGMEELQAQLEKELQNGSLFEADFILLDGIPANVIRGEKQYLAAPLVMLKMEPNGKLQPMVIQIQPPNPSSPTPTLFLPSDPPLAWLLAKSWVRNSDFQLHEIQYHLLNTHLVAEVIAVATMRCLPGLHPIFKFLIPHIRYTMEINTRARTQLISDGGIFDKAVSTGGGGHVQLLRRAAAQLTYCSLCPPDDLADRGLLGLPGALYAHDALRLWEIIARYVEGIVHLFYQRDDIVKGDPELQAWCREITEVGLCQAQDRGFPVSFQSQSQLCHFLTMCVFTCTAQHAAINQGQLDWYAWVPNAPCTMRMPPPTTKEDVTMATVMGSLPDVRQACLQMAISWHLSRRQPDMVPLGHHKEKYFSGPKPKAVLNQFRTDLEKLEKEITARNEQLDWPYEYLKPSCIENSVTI
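Purified human 12hLO at 150 nM in 25 mM Hepes, 0.01% Triton X-100, pH 7.0, preincubated 15 min at room temperature with compound. Reaction started with 40 uM arachidonic acid, 30 min at room temperature. Hydroperoxide measured by Fe-xylenol orange, 573/405 nm absorbance ratio.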
Mito fusion yeast: inhibitors of mitochondrial division or activators of mitochondrial fusion | Potency, µM (highest dose often 46.1 µM), for inactives: at the highest dose growth rescue (activation), hits mostly activators | AID 485298 | 320,000 tested, 0.23% active | S. cerevisiae fusion-defective mutant growth rescue, CellTiterGlo 48 h; further: % of control where 0% means no effect; nearly all actives have a fitted effect of over 45% in size
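S. cerevisiae fusion-defective temperature-sensitive mutants (e.g. fzo1-1, mgm1-5) grown 48 h at 37C in YPEG (ethanol/glycerol non-fermentable) medium with 23 nl compound per well; growth rescue read as CellTiterGlo luminescence.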
FUS suppressor: suppressors of FUS proteinopathy in yeast | S. cerevisiae FUS-expressing, growth rescue, OD600, 24 h | Potency, µM (series often up to 76.6 µM), usual class: activators | 390,000 tested, 0.24% active;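 further: plate controls were DMSO vehicle for no effect and reference control for full effect; nearly all actives have a fitted effect of over 55% in size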
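Steps: raffinose overnight preculture; dilution to OD 0.005 in 2% galactose minimal medium; compound addition (concentration series); 24hr at 30C, 99% humidity; absorbance read at 600 nm.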
An asterisk follows results filed as active; i = inactive; ? = inconclusive; · = not tested or not shown; ! = repeats disagree; [ ] = dose if it differs, or a comment. Hits are enriched below; roughly 1.6% of the tested compounds scored in any of these assays. Unless noted, the call rests on the fitted dose curve; in most records, active means well fitted curve in the direction sought with a large enough effect; inconclusive means small, poorly fitted or top-dose-only effect, or another doubt; inactive means no such curve, though single readings can be large; an effect the other way counts as inactive or inconclusive. Potency means the concentration at half of the fitted maximal effect.

SMILES	gsp ag	gsp antagonist	12-LOX inh	Mito fusion yeast	FUS suppressor
CSc1ccc(S(=O)(=O)Nc2ccc(F)cc2)cc1	2%	0%	39%	17%	i
O=C(O)c1ccccc1C(=O)N1N=C2/C(=C/c3cccc([N+](=O)[O-])c3)CCCC2C1c1cccc([N+](=O)[O-])c1 (configuration not stated)	2%[15.4 µM]	-20%	?	-4%	25µM*
COc1cc(/C=C2/SC(=S)N(Cc3ccccc3)C2=O)ccc1O	-108%	5%	8%	-27%	i
S=C(NCc1ccco1)N/N=C/c1ccc(Cl)cc1	-45%	10%	45µM*	5%	·
Cc1ccccc1C(=O)NNC(=S)NC(=O)c1ccc(Cl)cc1Cl	5%	-8%	?	-14%	i
CN1CCN([C@@H]2[C@H](O)[C@H](CO)O[C@@H]2CN(Cc2ccc(Cl)cc2)Cc2cccc(Cl)c2)CC1	·	·	14µM*	·	·
COc1ccc(-c2ccc3nc(-c4c(F)c(F)cc(F)c4F)oc3c2)c(OC)c1OC	·	·	8%	·	·
Cc1oc2cc3oc(=O)c(CC(=O)NCC(=O)N[C@@H](C(=O)O)c4ccccc4)c(C)c3cc2c1C	·	3%	-8%	1%	i
Cc1ccc(-c2nnc(N3CCN(c4ccccn4)CC3)c3ccccc23)cc1	-10%[15.4 µM]	40µM*	0%	?	?
Cc1ccc(NC(=S)NC(=O)C2CCCC2)c(Br)c1	-48%	-12%	35µM*	·	i
CC(C)c1ccc(Cn2ccc3c4c(N)nc(NC5CC5)nc4ccc32)cc1	·	·	22µM*!	·	·
c1ccc2c(NC3CCCC3)ncnc2c1	·	·	-54%	·	·
CCOC(=O)C1CCN(C(=O)c2oc3ccc(S(=O)(=O)N4CC(C)CC(C)C4)cc3c2C)CC1 (configuration not stated)	-1%	-18%	3%	14%	?
Cc1cc(NC(=O)COC(=O)C2(c3ccccc3)CCCC2)no1	·	·	0%	·	·
CCc1c(C)sc(NC(=O)C2c3ccccc3Oc3ccccc32)c1C#N	·	·	-24%	·	·
COc1ccc(C(=O)C(Br)C(=O)c2ccc(OC)cc2)cc1	·	·	6.3µM*	·	·
CCOC(=O)C(=CNc1ccc(Cl)cn1)C(=O)OCC	3%[15.4 µM]	-19%	124%	-12%	i
N#CC1=C(N)SC(N)=C(C#N)C1c1cccc(Oc2ccccc2)c1	25%	28µM*	14µM*	11%	?
COc1ccc(C(=O)NC(=S)Nc2ccc(S(=O)(=O)Nc3cc(OC)ncn3)cc2)cc1	?	-29%	10µM*	-3%	i
Cc1ccc(C(C)C)c(OCCNCCc2ccccc2)c1	-23%	10%	7.9µM*	-16%	i
Cc1nn(Cc2ccccc2)c(C)c1NC(=O)Nc1cccc(Cl)c1	·	·	5%	·	·
O=C(NNc1cccc(Cl)n1)c1cccnc1Cl	-3%	-4%	-1%	-10%	i
Cc1c(-c2ccccc2)c(=O)oc2ccc(OS(=O)(=O)c3ccc(Cl)cc3)cc12	·	·	2%	·	·
COc1cccc(N2CCN(C(=O)C3CCN(c4cnc5nccnc5c4)CC3)CC2)c1	·	·	-8%	·	·
O=C(NCCn1cccc1-c1nc(-c2ccc3c(c2)OCO3)no1)c1ccc(Cl)cc1	·	·	13µM*	·	·
SMILES	gsp ag	gsp antagonist	12-LOX inh	Mito fusion yeast	FUS suppressor
CCCn1nc(C(=O)Nc2ccc(S(=O)(=O)C(F)F)cc2)c2ccccc2c1=O	·	·	-7%	·	·
COc1ccc(C2=NS(=O)(=O)N(C)C(C(=O)Nc3ccc(C(C)=O)cc3)=C2)cc1OC	35%	32µM*	-10%	-1%	i
COc1ccc(-c2nccc3c(=O)cc(N4CCOCC4)oc23)cn1	·	·	-12%[176 µM]	·	·
CCOC(=O)CSc1ccc2nnc(-c3cccnc3)n2n1	10µM*	-1%	32µM*	0%	i
N#Cc1c(N)sc2c1CCCCCC2	9%	-2%	35µM*	5%	?
COc1ccc(-c2c(C)c3cc(OS(C)(=O)=O)ccc3oc2=O)cc1	·	·	0%	·	·
O=C(/C=C/c1ccco1)Oc1ccc(Sc2ccc(OC(=O)/C=C/c3ccco3)cc2)cc1	·	·	11µM*	·	·
COc1ccccc1Cc1c(-c2ccccc2)nc2c3ccccc3ccn12	·	·	0%	·	·
C=CCN(Cc1cccs1)C(=O)/C=C/c1ccccc1	·	·	3%	·	·
O=C(Cc1ccccc1)Nc1ccc(NC(=O)Cc2ccccc2)c(Cl)c1	6%[15.4 µM]	0%	-34%	2%	i
CCCOc1cccc(-c2cc(C(=O)NNC(=S)NCC)c3ccccc3n2)c1	-4%	35µM*	25µM*	2%	?
C#CCNC(=O)/C=C/c1ccc(C)s1	·	·	-1%	·	·
O=C(O)CNC1CCCC1	·	·	-28%	·	·
Cc1cc(/C([O-])=C(/C(=S)Nc2ccccc2)[n+]2ccccc2)c(C)n1-c1ccccc1	-7%	-3%	?	-1%	16µM*
CCc1ccc(/C=N/NC(=S)NCCc2ccccc2)cc1	6%	8%	22µM*	-5%	i
COc1ccc2sc(/C=C/c3ccccc3O)[n+](C)c2c1	-19%	?	40µM*	-4%	i
O=C(O)CC1(CNS(=O)(=O)c2ccc(Cl)cc2)CCCCC1	·	·	0%	·	·
CCN1C(=S)N[C@@H](c2cccc(F)c2)C(C(=O)OC)=C1C	·	19%	?	-6%	i
CCN1/C(=C/C=C/c2sc3ccccc3[n+]2CC)Sc2ccccc21	·	?	-39%[12.5 µM]	-38%	i
N#C/C(=C\c1cc(Br)c(Br)o1)c1nc2ccccc2[nH]1	·	·	11µM*	·	·
COc1ccc(C(C(=O)O)N2CCN(Cc3csc(C)n3)CC2)c(C)c1 (configuration not stated)	·	·	22µM*	·	·
Cc1ccc2nc(-c3ccco3)cc(C(=O)O)c2c1	·	·	7.9µM*!	·	·
O=S(=O)(NCc1ccc(N2CCCC2)nc1)c1ccc2c(c1)CCCC2	·	·	-3%	·	·
Cc1ccccc1CC(=O)N1CCC2(CC1)N(c1ccccc1)C(=O)CS2(=O)=O	·	·	34%	·	·
CCOC(=O)c1c(C)n(S(=O)(=O)c2ccc(C)cc2)c2ccc(O)c(C(=O)O)c12	-19%	-13%	56µM*	-4%	i
CN(C(=O)COC(=O)c1cc2ccccc2cc1O)c1c(N)n(Cc2ccccc2)c(=O)[nH]c1=O	-13%[15.4 µM]	-2%	?	-4%	i
CCN(CC)C(=O)COc1ccc(-c2noc(-c3ccccc3)n2)cc1OC	·	·	3%	·	·

Source: PubChem (National Center for Advancing Translational Sciences (NCATS))
